KCNQ2 pot – potentiators of rat KCNQ2 potassium channel; CHO-K1 KCNQ2, FluxOR thallium flux fluorescence; active compounds read high; B-score at 10 µM; AID 2239; hit rate 0.54% among 310,000; O88943;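 active = fluorescence ratio B-score at least 3 SD of library B-scores, with initial fluorescence B-score within 3 of them, cut at about 5.3 in these data; same plate scores as AID 2156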;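 also: B-score of peak minus minimum over baseline fluorescence ratio after K+ and Tl+ stimulus; positive B-score means potentiation of KCNQ2 with more thallium influx and brighter signal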
KCNQ2 block – inhibitors of rat KCNQ2 potassium channel; O88943; CHO-K1 KCNQ2, FluxOR thallium flux, 20 min; active compounds read low; B-score at 10 µM; hit rate 1.1% among 310,000;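 active = fluorescence ratio B-score at most minus 3 library SDs, with starting brightness B-score within 2 library SDs, cut at about -5.5 in these data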
Kir21 confirm – confirmation of mouse Kir2.1 potassium channel inhibitors | shares compounds with KCNQ2 pot | Kir2.1-expressing cells, FluxOR thallium flux fluorescence; active compounds read low | Tl flux remaining, % of negative control (active compounds read low), % at 10 µM | hit rate 41% among 2,300;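 active = Primary-screen hit whose thallium flux fell at least 3 control SD below untreated wells in both duplicates, with normal baseline fluorescence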;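 also: 0% = blank wells without stimulus and 100% = stimulated no-compound controls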
HEK293 Tl flux – counter-screen for Kir2.1 inhibitors: effect in parental HEK293 cells. shares compounds with KCNQ2 pot. FluxOR thallium flux fluorescence; 0% = unstimulated blank wells. FluxOR signal as % of negative control (100 = no effect), % at 10 µM. hit rate 19% among 2,300;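 active = dye signal at least 3 control SD above or below untreated wells in both duplicates, raw fluorescence within 3, either direction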;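 also: percent is based on the flux ratio of peak minus minimum fluorescence over baseline F0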
CHO-K1 Tl ctr – parental CHO-K1 activity in KCNQ2 potentiator counter-screen; shares compounds with KCNQ2 pot; parental CHO-K1 cells, FluxOR thallium flux fluorescence; zero = vehicle mean+3SD, 100% = vehicle-minus-blank window; activity increase over 3SD of controls, % at 10 µM; hit rate 43% among 1,200;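 active = signal rise of at least 3 SD above the untreated control mean, in both duplicate wells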;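 also: counter screen of KCNQ2 potentiator hits so any rise reflects channel-independent effects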
KCNQ1 sel pot – tests whether KCNQ2 potentiators also act on human KCNQ1 | shares compounds with KCNQ2 pot | CHO KCNQ1 stable, FluxOR thallium flux fluorescence; beyond 3SD, as % of vehicle-control signal | activation over 3SD threshold, % at 10 µM | hit rate 28% among 1,200;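 active = fluorescence ratio rise of at least 3 SD of vehicle wells above their mean, in both replicate wells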;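 also: 0% = vehicle mean plus 3 SD and 100% = vehicle minus unstimulated blank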
KCNQ2 pot confirm – rat KCNQ2 channel potentiator confirmation. shares compounds with KCNQ2 pot. CHO-KCNQ2 cells, FluxOR thallium flux fluorescence. potentiation, less the hit threshold, % at 10 µM. hit rate 68% among 1,200;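 active = fluorescence ratio rising 3 SD or more over the vehicle control mean in both replicates, plus primary screen hit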;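 also: peak minus minimum thallium fluorescence divided by baseline after K/Tl stimulus; 0% = vehicle mean plus 3 SD and 100% = vehicle minus unstimulated blank difference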
Kir2-1 sel – tests whether KCNQ2 potentiators also affect mouse Kir2.1 | shares compounds with KCNQ2 pot | activity over 3SD threshold, % at 10 µM | AID 2345 | HEK293 Kir2.1, FluxOR thallium flux fluorescence | hit rate 2% among 1,200;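 active = fluorescence ratio rise of at least 3 SD above the vehicle-control mean, seen in both replicates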;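 also: 0% = vehicle mean plus 3 SD and 100% = vehicle minus no-stimulus blank window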
KCNQ2 W236L MoA – potentiates the retigabine-insensitive rat KCNQ2 W236L mutant channel; shares compounds with KCNQ2 pot; hit rate 10% among 940; current increase over 3SD of negative controls (%), active compounds read high, % at 25 µM; AID 2558; CHO KCNQ2-W236L, automated patch clamp current;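 active = current increase at least 3 SD of the untreated controls above them in both duplicate recordings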
Target sequence (O88943 whole entry W236L, looked up): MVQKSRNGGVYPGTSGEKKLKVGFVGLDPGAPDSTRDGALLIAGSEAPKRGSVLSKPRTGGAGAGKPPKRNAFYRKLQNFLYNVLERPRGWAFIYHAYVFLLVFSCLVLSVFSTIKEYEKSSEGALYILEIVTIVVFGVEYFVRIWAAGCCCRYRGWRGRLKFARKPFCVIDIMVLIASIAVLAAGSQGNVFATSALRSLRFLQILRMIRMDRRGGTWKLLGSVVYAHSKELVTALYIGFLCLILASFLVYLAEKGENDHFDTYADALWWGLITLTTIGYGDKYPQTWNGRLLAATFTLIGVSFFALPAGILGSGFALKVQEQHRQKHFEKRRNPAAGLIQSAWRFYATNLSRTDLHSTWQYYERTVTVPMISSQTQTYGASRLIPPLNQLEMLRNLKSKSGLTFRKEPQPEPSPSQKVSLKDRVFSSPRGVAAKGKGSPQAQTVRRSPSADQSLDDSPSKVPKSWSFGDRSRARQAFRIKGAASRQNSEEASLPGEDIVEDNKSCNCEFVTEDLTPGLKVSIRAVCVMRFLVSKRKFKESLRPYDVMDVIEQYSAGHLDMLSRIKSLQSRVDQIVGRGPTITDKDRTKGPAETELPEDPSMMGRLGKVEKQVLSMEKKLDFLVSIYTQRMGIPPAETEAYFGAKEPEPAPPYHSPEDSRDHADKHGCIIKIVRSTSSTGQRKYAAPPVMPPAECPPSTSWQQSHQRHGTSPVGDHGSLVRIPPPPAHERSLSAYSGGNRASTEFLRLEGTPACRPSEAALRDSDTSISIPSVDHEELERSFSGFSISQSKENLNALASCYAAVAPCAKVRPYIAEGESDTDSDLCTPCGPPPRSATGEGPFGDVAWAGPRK
An asterisk follows results filed as active; i = inactive; x = not tested or not shown. The list is not random: actives were taken first. Their share in the collection is about 1.6%.

SMILES	KCNQ2 pot	KCNQ2 block	Kir21 confirm	HEK293 Tl flux	others
CCCOC(=O)C[N+](C)(C)CCOC1CC2CCC1(C)C2(C)C (stereo not given)	x	i	x	x
Oc1c(Br)cc(/C=N/Nc2ccc(Cl)nn2)cc1Br	2.64	i	x	x
COc1ccc(CNc2nc(NCc3ccc(OC)cc3)n(C(C)=O)n2)cc1	x	i	x	x
COc1ccc(N2CCN(C(=O)c3oc4ccccc4c3C)CC2)cc1	x	i	x	x
CCN(CC)CCCN(C(=O)c1ccc(OC)cc1)c1nc(-c2ccc(OC)cc2)cs1	1.34	i	77.5%*	i
O=C(CSc1nnc(-c2c[nH]c3ccccc23)o1)N(Cc1ccccc1)c1ccc(F)cc1	x	i	x	x
CCOC(=O)c1c(-c2ccc(C)o2)csc1NC(=O)CN1CCOCC1	x	i	x	x
CC(C(=O)N1c2ccc(F)cc2CCC1C)N1C(=O)c2ccccc2C1=O (stereo not given)	7.6*	i	i	123.0%*	CHO-K1 Tl ctr=102.6*;KCNQ1 sel pot=-9.0;KCNQ2 pot confirm=-11.9;Kir2-1 sel=-32.5
Cc1ccc(C)c(-c2cc(C(=O)Nc3nccs3)c3ccccc3n2)c1	x	i	x	x
Cc1ccccc1C(=O)/C=C1/SCC(=O)N1C	x	i	x	x
O=c1c2c3c(sc2ncn1/N=C/c1ccc([N+](=O)[O-])o1)CCCC3	x	i	x	x
Cc1cccc(CN2CCc3c([nH]c4ccccc34)C2)c1	1.49	i	43.0%*	i
COc1ccc(CNC(=O)C(C)N2C(=O)COc3ccc(C)cc32)c(OC)c1 (stereo not given)	1.88	i	x	x
CC1(C)Cc2c(c(N3CCOCC3)nc3snc(NC(=O)c4ccccc4)c23)CO1	8.64*	i	i	i	CHO-K1 Tl ctr=-13.2;KCNQ1 sel pot=-15.1;KCNQ2 pot confirm=27.7*;Kir2-1 sel=-18.5;KCNQ2 W236L MoA=i
COc1ccc(C(CCNCc2ccc(OC(C)C)cc2)c2ccccc2OC)cc1 (stereo not given)	-6.54	-6.54*	29.0%*	i
COc1cc([N+](=O)[O-])ccc1N1C(=O)C2C3C=CC(C4CC34)C2C1=O (stereo not given)	x	i	x	x
CCn1cc(CNC(=S)Nc2cccc(Cl)c2C)cn1	0.02	i	x	x
CN(Cc1ccccc1)C(=O)COc1ccc(Br)cc1Cl	x	i	x	x
CC(=O)Nc1ccc(S(=O)(=O)N2CCN(c3nc4ccccc4n3CC(C)C)CC2)cc1	x	i	x	x
CCOC(=O)c1c(-c2ccc(C)o2)csc1NC(=S)NC(=O)N(C)C	14.5*	i	i	314.0%*	CHO-K1 Tl ctr=-10.2;KCNQ1 sel pot=-18.5;KCNQ2 pot confirm=33.8*;Kir2-1 sel=-8.2;KCNQ2 W236L MoA=58.9%*
COc1cccc(CNc2cc(C)ccn2)c1O	0.73	i	x	x
C=CCc1ccc(OCCCNC2CCCC2)c(OC)c1	x	i	x	x
NC(=O)c1ccc(NC(=O)CSc2nnc(-c3cccnc3)n2Cc2ccco2)cc1	1.88	i	x	x
COCCn1c(=S)[nH]c2sc3c(c2c1=O)CCCC3	10.4*	i	i	326.5%*	CHO-K1 Tl ctr=-24.0;KCNQ1 sel pot=34.9*;KCNQ2 pot confirm=33.5*;Kir2-1 sel=-8.4;KCNQ2 W236L MoA=i
O=S(=O)(Nc1cccc(CCc2ccccn2)c1)c1ccc(Cl)cc1	x	i	i	i
SMILES	KCNQ2 pot	KCNQ2 block	Kir21 confirm	HEK293 Tl flux	others
CC1=NN(c2cccc(C(=O)O)c2)C(=O)/C1=C\C=C/c1ccccc1	7.21*	i	i	i	CHO-K1 Tl ctr=32.7*;KCNQ1 sel pot=-2.2;KCNQ2 pot confirm=35.8*;Kir2-1 sel=-61.5;KCNQ2 W236L MoA=i
CC(C)(C)CC(=O)Nc1nnc(SCC(=O)NC2CCCCC2)s1	x	i	x	x
Cc1cc(C)c(NC(=O)C2CSCCS2)c(C)c1 (stereo not given)	6.46*	i	i	i	CHO-K1 Tl ctr=22.7*;KCNQ1 sel pot=15.3*;KCNQ2 pot confirm=-3.0;Kir2-1 sel=-31.9;KCNQ2 W236L MoA=i
CCOC(=O)c1ccc(NC(=O)C2CC3CCC2C3)cc1 (stereo not given)	1.3	i	x	x
Cc1ccc(S(=O)(=O)N2CCCCC2C(=O)N(C)c2ccccc2)cc1 (stereo not given)	0.68	i	x	x
CCOC(=O)CC1(NC(=O)C2CCC(=O)N(C3CC3)C2)CCCCC1 (stereo not given)	x	i	x	x
O=C(COc1ccc(Br)cc1Cl)NC1CCCCC1	0.71	i	x	x
CCn1c(SCc2cccc(C)c2)nnc1-c1ccccc1	x	i	57.0%*	i
N#CC1(NC(=O)COC(=O)/C=C/c2ccc3ccccc3n2)CCCCC1	0.03	i	x	x
CCOCc1cc(CN2CCC(CCC(=O)NC3CC3)CC2)ccc1OC	0.59	i	x	x
COc1ccc(CCNC(=O)C2Cc3ccccc3C(=O)O2)cc1 (stereo not given)	x	i	x	x
COc1ccc(CCN(C)C(=O)c2ccc(COc3ccccc3)o2)cc1OC	x	i	56.0%*	i
Cc1cccc(NC(=S)N2CCC(NC(=O)c3cccc(F)c3)CC2)c1	0.11	i	x	x
CCOCCCNC(=S)N1CCN(c2nc(-c3ccc(F)cc3)cs2)CC1	x	i	x	x
CC1c2ccsc2CCN1S(=O)(=O)c1ccccc1 (stereo not given)	0.51	i	52.5%*	i
CN(C)CC1CCCCC1C1(O)c2ccccc2CSc2sccc21 (stereo not given)	1.5	i	69.0%*	i
Cc1ccc(NC(=O)/C(=C/c2cccc([N+](=O)[O-])c2)NC(=O)C2CCCCC2)cc1	0.49	i	x	x
O=C(COC(=O)CCS(=O)(=O)c1ccccc1)NC(=O)c1ccc(OC(F)F)cc1	0.54	i	x	x
O=C1CN(S(=O)(=O)c2cccc(Cl)c2Cl)c2ccccc2N1	1.25	i	59.0%*	i
C=CCc1ccccc1OCCNCc1ccccc1	x	i	31.5%*	i
CCCCCCCn1c2c(c(=N)c3c1CCC3)CCCC2	1.88	i	27.5%*	i
COc1ccc(CCNc2ncnc3cc(OC)c(OC)cc23)cc1OC	2.13	i	x	x
O=C(CN1CCCC(O)C1)N1c2ccccc2Sc2ccc(C(F)(F)F)cc21 (stereo not given)	x	i	x	x
COCCNc1c2c(nc3c(-c4ccccc4)c(C)nn13)CCCC2	x	i	x	x

Assay outcomes deposited in PubChem BioAssay by Johns Hopkins Ion Channel Center.
